# The whole screen tested about 48,000 compounds, of which about 13,000 (27%) showed an effect of 50% or more. The list shows a part of the results.
# System: Wolbachia pipientis
# Assay: Anti-Wolbachia Cell-Based Screen
# Assay type: functional
# Set-up: scale not given: in the data most compounds retested in dose-response had high values
# Conditions: 5 µM
row,Structure (SMILES),Percent Effect [%]
1,CCCN1CCC(N(Cc2ncc(C)o2)C(C)=O)C1 (configuration not stated),4.824
2,COc1c(CNCCC(=O)Nc2cccc(C)n2)c(C(C)C)nn1C,-41.29
3,CCCN1CCCC1c1ccc(C(=O)N2CCOCC2)s1 (configuration not stated),-8.147
4,Cn1ccc(C(=O)NC2CCC23CCN(CC2CCOCC2)CC3)c1.O=C(O)C(F)(F)F (configuration not stated),102.1
5,CCCC(=O)N(Cc1ccncc1)C(C)CC (configuration not stated),-14.56
6,Cc1ccccc1-c1cc(NC(=O)Cn2ccccc2=O)n(C)n1,-15.16
7,Cc1ccc(F)c2c1CCCN2C(=O)Cc1c(C)nn(C)c1C,-7.331
8,CC(C(=O)N(C)C)S(=O)(=O)c1cc2c(cc1Cl)OCCO2 (configuration not stated),4.925
9,Fc1ccccc1CN1CCCC2(CCN(c3ncccn3)CC2)C1.O=C(O)C(F)(F)F,3.614
10,CC(C)c1nc2n(n1)CC(Nc1ncnc3ccccc13)CC2 (configuration not stated),-42.74
11,Cc1cc2c(=O)n(CCSc3ncn[nH]3)cnc2s1,95.33
12,Cc1ccc(S(N)(=O)=O)cc1C(=O)NC1CCN(C2CC2)CC1,102.7
13,O=C(COC1CCCC1)NC(C(=O)Nc1cc[nH]n1)c1ccccc1 (configuration not stated),-15.76
14,Cc1cc(C)n(C2CN(C(=O)CN3C(=O)CSc4ccccc43)C2)n1,2.557
15,Cc1ccc(NC(=O)N2CCCN(C(N)=O)CC2)s1,-6.622
16,CCS(=O)(=O)N1CCC2(CC1)CN(c1cccnc1)C(=O)CO2.O=C(O)C(F)(F)F,93.05
17,CCn1cnnc1C1CCN(C(=O)c2c(C)oc(C)c2C)CC1,107.2
18,Cc1cccc(CNC2CC(=O)N(CCc3cccc(Cl)c3)C2)n1 (configuration not stated),115.9
19,CCc1ccc(OCC(O)CN2CCN(S(C)(=O)=O)CC2)cc1 (configuration not stated),13.83

row,Structure (SMILES),Percent Effect [%]
1,CN(Cc1cnn(C)c1)C1CCN(c2cccc(-c3cscn3)c2)CC1,-7.204
2,Cc1cc(CN(C)C(=O)CNS(=O)(=O)c2cccs2)no1,-1.596
3,CC(C)OCCCNC(=O)CS(=O)(=O)Cc1ccc(C(C)(C)C)cc1,103.7
4,O=C1NCC(C(=O)N(Cc2cccc(Br)c2)C2CC2)N1 (configuration not stated),3.322
5,Cc1ccc([C@@H]2CN(S(=O)(=O)c3cccs3)C[C@H]2N(C)C)cc1,-8.469
6,Cc1noc(C2CCCN(C(=O)c3ccc(Br)cc3F)C2)n1 (configuration not stated),4.795
7,Cl.O=C(c1ccnc(C2CCNCC2)c1)N1CCCOCC1,107.9
8,COC(=O)CC1CCCCN1CC(=O)Nc1cc(F)ccc1F (configuration not stated),97.72
9,COc1ccc(CN2CC[C@H](c3nc4cccc(C(N)=O)c4[nH]3)C2)cc1,-8.435
10,COc1cccc(CNc2cnn(C)c(=O)c2Cl)c1,-15.43
11,Cc1ccc(S(=O)(=O)NC[C@H]2OC[C@@H](NCc3cccnc3)[C@@H]2O)cc1,-9.264
12,CCC(C)(C)NC(=O)Cn1nc(C)nc1-c1cccc(C)c1,-9.782
13,COc1cccc(CNCc2ccc(NC(=O)NC(C)C)cc2)c1,98.55
14,O=C(NC1CC1)N1CC[C@@H](O)[C@@H]1Cc1ccccc1,101.4
15,COCC(=O)Nc1cc(S(=O)(=O)C(F)(F)F)ccc1OC,4.656
16,c1cncc(-c2cccc(-c3ccn(CCN4CCCCC4)n3)c2)c1,18.24
17,COc1ccc(F)c(-c2cc(C)nc(N)n2)c1,-7.785
18,CCC(=O)c1cccc(S(=O)(=O)NC(C)C#N)c1 (configuration not stated),-8.003

# — ChEMBL document CHEMBL3988442, “University of Dundee, Small-Polar-MMV Screening Library” (2021)
